Mot1-301 SUMO: yeast Mot1-301 growth rescue at high temperature, primary screen, SUMOylation pathway inhibitor project, S. cerevisiae, ATP luminescence, 38.5C; S. cerevisiae Mot1-301 growth rescue; percent above DMSO median, 100 means doubled; growth rescue, % at 18.8 µM; 320,000 tested, 1% active;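 active = every valid replicate shows activation above 250% relative to neutral control wells; inactive = the rest, any valid replicate at or below 250%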;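 note: OY570 slx delta 5 strain wells were the positive control but not used for scaling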
ALR inh: inhibitors of human ALR sulfhydryl oxidase, primary screen, biochemical, H2O2 detection, HRP-luminol luminescence, single point; FAD-linked sulfhydryl oxidase ALR (Homo sapiens), P55789; purified ALR, DTT oxidation; 290,000 tested, 3.8% active; AID 485317, 2010; inhibition, % (test concentration not listed);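 active = mean replicate inhibition above about 79%, with every replicate also reaching it, limit read from the data; inconclusive = only one of the two criteria met; inactive = mean below limit and not every replicate reaching it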
Target sequence (P55789 whole entry, looked up): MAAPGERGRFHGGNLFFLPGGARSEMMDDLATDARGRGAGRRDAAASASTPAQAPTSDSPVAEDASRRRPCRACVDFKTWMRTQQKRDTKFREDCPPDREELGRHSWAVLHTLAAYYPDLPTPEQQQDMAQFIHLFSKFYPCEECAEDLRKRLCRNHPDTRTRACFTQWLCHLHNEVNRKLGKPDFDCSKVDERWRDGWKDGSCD
AI-2 QS mod: Vibrio harveyi AI-2 quorum sensing modulators, primary screen, JMH597 strain, luminescence/OD600 ratio | Vibrio harveyi JMH597 AI-2 luminescence/OD600 ratio, 9 h; active compounds read low; strain lacks LuxN and CqsS sensors; 0 = neutral-control median | activity change, % at 7.5 µM | 300,000 tested, 0.4% active | AID 2094, 2009; in the data active = activity change below about -75%, passing the limit was not always enough; inconclusive = no clear call, values can overlap the other calls;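 note: luminescence divided by OD600 gain over 9 h not by final OD600 alone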
HIF act: HIF pathway transcriptional activators, primary screen, cell-based, U2OS HRE-luciferase, luminescence; U2OS HRE-luciferase reporter; normalized: DMSO 0%, desferrioxamine 100%; activation, % at 7.5 µM (by protocol); 300,000 tested, 0.32% active; AID 1910, 2009;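 active = mean activation of at least 10% of the iron chelator positive control signal, with at least half of replicates also reaching 10%; inconclusive = mean and replicate majority disagree about reaching 10%; inactive = mean and most replicates under 10%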
* hit, by the source's call; u = inconclusive; x = no result shown. Sampled rows, rich in hits. Any-hit rate of the full collection: about 4.8%.

SMILES | Mot1-301 SUMO | ALR inh | AI-2 QS mod | HIF act
Cn1c(SCC(=O)Nc2ccc(F)cc2)nc2c(c1=O)SCC2 | -8.9 | 40.2 | 6.4 | 0.1
C=C(C)CSc1nc2sc3c(c2c(=O)n1-c1ccc(C)cc1)CCN(C)C3 | x | x | -1.3 | 0.9
Cc1ccc(NC(=O)CCNS(=O)(=O)c2cccc3nsnc23)cc1F | 15.8 | -4.9 | 9.5 | 0.0
CCS(=O)(=O)N1CCC(C(=O)NCc2cccnc2)CC1 | 23.9 | -8.6 | 17.6 | -0.3
C=CCNc1nc(Cl)nc(NCc2ccco2)n1 | -5.4 | 37.4 | 21.2 | -1.8
CN(C)c1ccc(-c2nc3cc(N)ccc3o2)cc1 | -1.3 | 98.7* | 2.0 | -0.2
Cc1cc(C)c2nc(NNC(=O)c3ccc(S(=O)(=O)N4CCc5ccccc5C4)cc3)sc2c1 | -9.1 | -3.9 | 101.1 | 21.7*
Cc1ccc(-n2[nH]c(C)c(/C=N/NC(=O)c3ccc(O)cc3O)c2=O)cc1 | -8.1 | 93.6* | 10.9 | 5.0
COc1ccc(-c2csc(NC(=O)CSc3nc(C)cs3)n2)cc1 | 12.0 | -6.4 | 24.4 | 1.5
CCOc1cc(-c2cc(-c3ccccc3)nc(N)c2C#N)ccc1O | 3.4 | 94.6* | -9.3 | 0.4
COc1cccc(C(C2C(=O)CC(C)(C)CC2=O)C2C(=O)CC(C)(C)CC2=O)c1 | 24.5 | x | 6.6 | -1.1
Cc1cc(NC(=O)c2ccccc2)n(-c2nc3ccccc3[nH]2)n1 | -17.6 | -4.1 | 0.7 | 24.2*
O=C(CSc1nc(=O)n2ccccc2n1)OCc1ccccc1 | 0.9 | 1.9 | 22.9 | -2.7
Cc1cc(C)nc(NS(=O)(=O)c2ccc(NC(=O)CSc3nc(-c4ccccc4)c(C#N)c(=O)[nH]3)cc2)n1 | 5.2 | 99.0* | 21.0 | 0.3
O=C1CSC(c2ccccn2)N1c1ccccc1 (stereo unspecified) | -20.8 | 99.1* | 38.9 | 2.2
CCOc1ccc(S(=O)(=O)NCCC(=O)NCCOc2ccccc2OC)cc1 | -1.9 | x | 1.3 | -0.1
CN(C)S(=O)(=O)c1ccc(S(=O)(=O)N2CCCC(C(=O)NC3CCCC3)C2)cc1 (stereo unspecified) | 7.7 | -1.0 | 11.4 | 0.0
O=C(NC1CCCCCC1)C1CCCN1S(=O)(=O)c1cccc2cccnc12 (stereo unspecified) | -9.0 | 96.5* | 13.9 | x
Cc1cc(C(=O)NNc2ccccc2F)no1 | 68.7 | 98.8* | 19.7 | 1.7
COc1cc(NS(=O)(=O)c2ccc(Nc3nc(-c4ccccc4)cs3)cc2)nc(OC)n1 | 6.2 | 96.1* | 27.4 | x
O=C(N/N=C/c1cc(Br)ccc1O)c1ccccc1Cl | -23.4 | 0.3 | u | 25.7*
COc1ccc(NC(=O)C2CCN(S(=O)(=O)c3ccc4c(c3)CC(C)N4C(C)=O)CC2)cc1OC (stereo unspecified) | 2.3 | -8.4 | 2.8 | 677.6*
COc1ccc(C(=O)Nc2ccc(Cl)c(S(=O)(=O)Nc3ccccc3OC)c2)cc1 | 3.9 | -18.4 | 19.4 | 1.1
COc1ccccc1/C=C/C=N/NC(=O)c1cc(-c2ccco2)[nH]n1 | -18.8 | 98.3* | 57.9 | -0.6
CCc1nc(CNC(=O)C2CCC(=O)N(Cc3ccccc3F)C2)no1 (stereo unspecified) | x | x | 7.0 | -0.9
SMILES | Mot1-301 SUMO | ALR inh | AI-2 QS mod | HIF act
CCc1ccc(-c2nc(CS(=O)CC(=O)NCCCN3CCC(C)CC3)c(C)o2)cc1 (stereo unspecified) | -14.9 | 98.2* | 12.1 | 0.5
COC(=O)Cc1c(C)nc2nc(NCc3cccc([N+](=O)[O-])c3)[nH]n2c1=O | -6.8 | 88.9* | 21.3 | 0.1
Cc1ccccc1-n1c(=O)n(Cc2ccc(C(=O)O)cc2)c(=O)c2[nH]cnc21 | 2.1 | -2.9 | 8.6 | 37.1*
COc1ccc(CNC(=O)CCS(=O)(=O)c2ccc3c(c2)oc(=O)n3C)cc1 | -2.5 | -4.7 | 27.5 | -0.8
CCCCC1CN2CCc3c([nH]c4ccccc34)C2(C)C1 (stereo unspecified) | 7.4 | -18.3 | 19.1 | -0.8
O=C(O)CCc1nnc(SCC(=O)Nc2ccc(Cl)c(C(F)(F)F)c2)[nH]c1=O | -3.7 | 47.3 | 34.4 | -0.5
CCCCc1ccc(NC(=O)CSc2nc(=O)n(CCN(C)C)c3c2CCC3)cc1 | 7.1 | 98.2* | 24.3 | 0.2
COc1ccc(-c2nc(S(=O)(=O)c3ccccc3)c(NCCCN3CCOCC3)o2)cc1 | 8.9 | 10.1 | x | x
Cc1nc(Cc2nnc(SCC(=O)Nc3c(C)cccc3C)o2)cs1 | 6.0 | -5.9 | 5.0 | -0.5
CCCC(=O)NC(c1ccc2c(c1)OCO2)c1cc(Cl)c2cccnc2c1O (stereo unspecified) | x | -9.1 | 27.1 | 12.2*
CCOC(=O)C1CCCN(S(=O)(=O)c2ccc(S(=O)(=O)N3CCCC3)cc2)C1 (stereo unspecified) | -9.4 | -5.6 | 4.6 | -6.8
O=C(CCNS(=O)(=O)c1ccc(Br)cc1)NCCc1ccc(Cl)cc1 | 23.6 | -4.2 | 13.6 | 0.5
Cc1cc(NS(=O)(=O)c2ccccc2)c(C)c(Cl)c1O | 59.6 | 99.9* | 11.0 | -1.2
COc1cc(/C=N/NC(=O)c2cc3ccccc3[nH]2)ccc1O | -19.6 | 99.6* | 4.1 | -0.7
COc1ccc2c(c1)cc(C(=O)N[C@H](C(=O)N1CCC[C@H]1C(=O)O)C(C)C)n2C | 418.7* | -36.0 | 18.6 | -0.1
CC(C)C[C@H](N)C(=O)N1CCC(C(=O)N[C@H](C(=O)NCc2ccc(F)cc2)C(C)C)CC1 | 370.3 | -1.3 | -3.4 | -0.1
CC1CN(CC(O)COc2ccc(C#N)cc2)CCN1CC(O)COc1ccc(C#N)cc1 (stereo unspecified) | -6.2 | 0.9 | 17.9 | -0.2
CC(=O)/C(=N\Nc1cccc(Cl)c1)Sc1cccc2cccnc12 | -14.1 | -3.5 | 5.1 | 0.0
COc1ccc(/C=N/NC(=O)C2COc3ccccc3O2)cc1OC (stereo unspecified) | 8.7 | -2.3 | 4.8 | 0.3
CCOc1ccc(NC(=O)CSc2nnc(Cn3cnc4ccccc43)n2C)cc1 | 12.5 | -2.5 | -2.7 | 19.8*
Cc1cc(Br)ccc1NCc1ccccn1 | -11.6 | 98.4* | 38.6 | 0.0
Nc1nc(C2CCOCC2)cs1 | -4.9 | 2.4 | 8.3 | -0.6
COc1ccc(-c2nc(CS(=O)CC(=O)NCc3ccc(Cl)cc3)c(C)o2)cc1OC (stereo unspecified) | 3.5 | 98.6* | x | 0.2
CN(CCOc1ccccc1)CC(=O)Nc1ccc(Br)cc1F | -19.2 | 5.2 | 21.0 | -1.2
Cc1c(O)ccc(NS(=O)(=O)c2ccccc2)c1C | 2.4 | 98.8* | 18.4 | 0.1
Cc1c(N=C/C=C2\N(C)c3ccccc3C2(C)C)c(=O)n(-c2ccccc2)n1C | 4.2 | 93.3* | 12.9 | -0.7
CCOC(=O)c1ccc(NC(=O)c2ccc3c(c2)C(=O)N(Cc2cccnc2)C3=O)cc1 | 19.5 | -3.7 | 4.5 | -0.3
COc1ccc(S(=O)(=O)Nc2ccc(O)c3ccccc23)cc1 | -0.8 | 88.8* | 19.8 | 0.4
